From the supplement of paper PMC10338343
± gives the standard deviation.

system: MILI (PIWIL2) piRISC loaded with L1MC piRNA (26 nt); test: pre-steady-state target cleavage rate (min^-1); guide: L1MC piRNA 5'p-UAACUAAAUACUAUGCAAGCUGUAGG; MIWI and MILI are mouse PIWI proteins and EfPiwi is from a freshwater sponge; tags in brackets are library labels; higher = faster piRNA-guided slicing of the target; conditions: auxiliary factor: 500 nM mouse GTSF1
How it was run: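 The pre-steady-state cleavage rate came from a burst-and-steady-state fit to pooled data from three Cleave-'n-Seq trials, in which uncleaved targets were sequenced and normalised to depth and to weakly complementary targets. Each reaction held 0.1 nM transcribed, DNA-blocked target RNA library and 1 nM active affinity-purified piRISC carrying one synthetic guide, with or without 500 nM GTSF1 partner protein, in HEPES–potassium acetate buffer at 33 °C for 0–8 or 0–960 min. k3 was capped at 0.0001 min^-1.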

Row | Sequence | pre-steady-state target cleavage rate
1 | UCCUGGAUCAGCAACCAUAGUAUUUAGUAA | 0.0962 ± 0.012
2 | UCCUGCUACAGCUUCGUUAGUAUUUAGUAA | 0.154 ± 0.033
3 | UCCUGGAUCAGCUUGCAUAGUAUUUUCUUA | 0.0452 ± 0.013
4 | UCCUGGAUGUCCAACCAUAGUAUUUAGUUA | 0.00412 ± 0.004
5 | UCCUCCUACAGCUUGCUAAGUAUUUACAAA | 0.0519 ± 0.013
6 | UCCUGGAACAGCUUGCAUAGUUAAUAGUAA | 0.0133 ± 0.0056
7 | UCCUGGAUGUCCUACCAUAGUAUUUAGUAA | 0.021 ± 0.0077
8 | UCCUGGAUGUGCUUGCAUAGUAUAUAGUUA | 0.083 ± 0.014
9 | UCCUGCUACAGCUUGCAUAGUAAAUACAAA | 0.0117 ± 0.006
10 | UCCUGGAUGUCCUUGCAUAAUAUUUAGUUA | 0.0892 ± 0.015
11 | UCCUGGAUGUCGAUGCAUAGUAUUUAUGUUA | 0.106 ± 0.022
12 | UCCUGGAACAGGAAGCAUAGUAUUUUCAAA | 0.00836 ± 0.0043
13 | UCCUGGAUCAGCUUGCAUAGAAUUUACUUA | 0.021 ± 0.0075
14 | UCCUGGAUGUCGAACCAUAGUAUUUAGUUA | 0.00718 ± 0.0019
15 | UCCUGGAUCAGCUUGCUAAGUAUUUUCAAA | 0.00483 ± 0.0036
16 | UCCUGCUACAGCUUGCAUAGUAUAAACAAA | 0.0722 ± 0.022
17 | UCCUGGAUGUCCUUGCUAAGUAUUUAGUAA | 0.0128 ± 0.006
18 | UCCUGGAUGUCCUUGCUUAGAAUUUAGUUA | 0.00442 ± 0.004
19 | UCCUGGAACAGCUUGCAUAGUAAUUACAAA | 0.0522 ± 0.019

Row | Sequence | pre-steady-state target cleavage rate
20 | UCCUGGAUGUCCUUGCUUAGUAUUUACUUA | 0.0556 ± 0.015
21 | UCCUGGAUGAGCUUGGAUAGUAUUAAGUUA | 0.0932 ± 0.022
22 | UCCUGGAUGUGCUUGCAUUGUAUUUAGAUA | 0.0503 ± 0.009
23 | UCCUGGUAGUCCUUGCAUAGUAUUUACAAA | 0.00835 ± 0.0045
24 | UCCUGGAUGAGCUUGCAUACUAUUUACUUA | 0.00478 ± 0.0043
25 | UCCUGGAUGUCGAACGAUGGUAUUUAGUUA | < 0.0001
26 | UCCUCCUACAGCUACGAUAGUAUUUACAAA | 0.0587 ± 0.019
27 | UCCUGGAUGAGCUUGCAUAGUUAAUAGUUA | 0.00524 ± 0.004
28 | UCCUGGAUGAGCUACGAUAGUAUUUAGUUA | 0.00662 ± 0.0035
29 | UCCUGGAUCAGCUACCAUAGUAUUUAGUAA | 0.127 ± 0.012
30 | UCCUGGAUGUCGAUGCAUAAUAUUUAGUUA | 0.0556 ± 0.013
31 | UCCUGGAUGUCCUUGCAUAGUAAUUUGUUA | 0.0222 ± 0.0085
32 | UCCUGGAUCAGCUUGCAUAGUAUUAUCAAA | 0.0975 ± 0.021
33 | UCCUGGAUGUCCUUGCAUAGUUUUUAGUAA | 0.013 ± 0.0043
34 | UCCUCCUUGUGCUUGCAUAGUAUUUUCAAA | 0.0192 ± 0.0073
35 | UCCUGGAUGUGCUUGCCAUAGUAUUUAGUUA | 0.014 ± 0.0071
36 | UCCUGGAACAGCAUGCAUAGUAUUUACAAA | 0.182 ± 0.035
37 | UCCUGGAUGUCCUAGCUUAGUAUUUAGUUA | 0.0102 ± 0.0041
38 | UCCUGGAUGUCGAUGCAUAGUAUUGAGUUA | 0.0608 ± 0.013
